PubChem BioAssay (Tox21)
Inconclusive results are not listed. Where a call stands in place of a potency, no number is given. A number with no mark means an inactive call. The source made the active and inactive calls. Unless noted, calls come from the whole dose curve; as a rule, active = well fitted curve in the direction sought with a large enough effect in the repeat runs; inconclusive = weak or mixed curves; inactive = no such curve, though single readings can be large; an effect the other way counts as inactive or inconclusive.

Key:
[1] = qHTS assay to identify small molecule antagonists of the estrogen related receptor (ERR) signaling pathway from Tox21 library - cell viability counter screen (AID 1224834); note: nearly all actives have a fitted effect of over 30% in size
Method in brief: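 After 17.5 h of compound exposure at 37 C, ERR cells are incubated with CellTiter-Fluor for 30 min and fluorescence intensity serves as the viability measure.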

[2] = target: Luciferin 4-monooxygenase (Photinus pyralis) (UniProt P08659); experiment: qHTS assay to identify small molecule inhibitors of firefly luciferase (AID 1224835); note: nearly all actives have a fitted effect of over 25% in size; note: potency is the fitted concentration of half-maximal effect; for activity change, negative = inhibition: series mostly up to about 120 µM
Sequence of Luciferin 4-monooxygenase (Photinus pyralis) (P08659 whole entry, looked up): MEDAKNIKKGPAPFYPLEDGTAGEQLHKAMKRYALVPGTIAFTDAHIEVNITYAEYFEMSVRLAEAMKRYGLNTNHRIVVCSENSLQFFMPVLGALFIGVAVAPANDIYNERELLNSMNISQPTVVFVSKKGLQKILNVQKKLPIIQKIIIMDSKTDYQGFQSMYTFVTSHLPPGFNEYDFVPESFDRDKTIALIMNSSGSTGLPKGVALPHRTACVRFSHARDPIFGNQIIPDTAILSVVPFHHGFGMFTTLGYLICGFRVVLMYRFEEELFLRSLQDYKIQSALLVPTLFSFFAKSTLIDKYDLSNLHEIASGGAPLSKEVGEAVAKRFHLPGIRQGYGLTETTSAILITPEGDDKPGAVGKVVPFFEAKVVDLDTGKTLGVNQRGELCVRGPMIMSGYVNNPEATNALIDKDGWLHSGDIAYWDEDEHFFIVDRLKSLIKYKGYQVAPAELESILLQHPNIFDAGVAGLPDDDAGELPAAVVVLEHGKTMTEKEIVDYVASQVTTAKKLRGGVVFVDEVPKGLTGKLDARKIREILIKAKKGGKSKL
Method in brief: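 Biochemical qHTS: compounds run as interplate titrations against purified firefly enzyme, with D-luciferin and ATP each at its KM concentration. Light output recorded by CCD imaging.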

[3] = qHTS assay to identify small molecule agonists of the constitutive androstane receptor (CAR) signaling pathway - cell viability counter screen (AID 1224836); note: series mostly up to about 92 µM; nearly all actives have a fitted effect of over 45% in size
Method in brief: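 Cells were seeded and incubated 4 hrs. Compounds were added across 15 concentrations together with PK11195 at 0.75 uM final. Plates were incubated 23 hrs at 37 C. CellTiter-Fluor was added and fluorescence measured.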

[4] = qHTS assay to identify small molecule antagonists of the constitutive androstane receptor (CAR) signaling pathway - cell viability counter screen (AID 1224837); note: series mostly up to about 92 µM; nearly all actives have a fitted effect of over 45% in size
Method in brief: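 Counter screen run in HepG2-CYP2B6-hCAR cells: 4 hr settle, compound titration (15 concentrations) with 50 nM CITCO, 23 hr at 37 C/5% CO2, CellTiter-Fluor fluorescence.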

[5] = target: Nuclear receptor subfamily 1 group I member 3 (Homo sapiens) (UniProt Q14994); experiment: qHTS assay to identify small molecule antagonists of the constitutive androstane receptor (CAR) signaling pathway (AID 1224838);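 note: HepG2 cells stably expressing hCAR with CYP2B6 luciferase reporter stimulated by CITCO; nearly all actives have a fitted effect of over 40% in size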
Sequence of Nuclear receptor subfamily 1 group I member 3 (Homo sapiens) (Q14994 whole entry, looked up): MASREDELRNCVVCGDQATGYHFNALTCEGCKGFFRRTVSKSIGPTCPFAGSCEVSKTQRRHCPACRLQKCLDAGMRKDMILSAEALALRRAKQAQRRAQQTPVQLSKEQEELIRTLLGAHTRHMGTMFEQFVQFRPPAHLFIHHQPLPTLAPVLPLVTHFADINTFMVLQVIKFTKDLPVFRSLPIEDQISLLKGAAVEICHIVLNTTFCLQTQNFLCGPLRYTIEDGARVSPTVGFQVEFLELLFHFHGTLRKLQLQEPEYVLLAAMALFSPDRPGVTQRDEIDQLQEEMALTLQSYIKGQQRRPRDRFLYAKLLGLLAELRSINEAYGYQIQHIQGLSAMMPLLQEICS
Method in brief: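 Cell line: HepG2 double-stable for hCAR and CYP2B6-2.2kb reporter. Agonist: CITCO, 50 nM final. Compounds: 15 concentrations, 24 h, 37 C. Detection: ONE-Glo luminescence.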

[6] = target: Nuclear receptor subfamily 1 group I member 3 (Homo sapiens) (UniProt Q14994); experiment: qHTS assay to identify small molecule agonists of the constitutive androstane receptor (CAR) signaling pathway (AID 1224839); note: nearly all actives have a fitted effect of over 15% in size; note: potency is the fitted concentration of half-maximal effect;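 for activation: HepG2 cells stably carrying human CAR and a CYP2B6 luciferase reporter; series mostly up to about 92 µM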
Method in brief: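 Cells were plated and incubated 4 hrs, then dosed with compounds at 15 concentrations. PK11195 was added to 0.75 uM final. After 24 hrs at 37 C, luciferase luminescence was measured.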

[7] = qHTS assay to identify small molecule antagonists of the estrogen related receptor signaling pathway with the pleiotropic PPARgamma coactivator (PGC) from Tox21 10K library - cell viability counter screen (AID 1224840; active = well fitted cell-killing curve with a large enough effect in the repeat runs, not every such curve was filed as active; note: nearly all actives have a fitted effect of over 40% in size)
Method in brief: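 Following seeding of 2,000 PGC/ERR cells/well and 6 hours' incubation, test compounds were delivered in DMSO. The plates then sat 17.5 hours at 37 C before a fluorogenic live-cell protease reagent (CellTiter-Fluor) was read after 30 min.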

[8] = qHTS assay to identify small molecule agonists of the estrogen related receptor signaling pathway with the pleiotropic PPARgamma coactivator (PGC) from Tox21 10K library (AID 1224842); note: nearly all actives have a fitted effect of over 15% in size; note: potency is the fitted concentration of half-maximal effect
Method in brief: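 PGC/ERR reporter cell line, 2,000 cells per well, incubated 6 h at 37 C before 23 nL compound in DMSO was added. After 18 h at 37 C, One-Glo luminescence read following 30 min at room temperature.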

[9] = qHTS assay to identify small molecule antagonists of the estrogen related receptor signaling pathway with the pleiotropic PPARgamma coactivator (PGC) from Tox21 10K library (AID 1224841; call rule not given here; note: series mostly up to about 92 µM; actives are mostly falling curves and most rising ones were filed inactive; nearly all actives have a fitted effect of over 50% in size)
Method in brief: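 qHTS antagonist format: PGC/ERR cells, 2k/well, compound in DMSO by pin transfer after 6 h attachment, 18 h treatment at 37 C, One-Glo luminescence read at 30 min.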

## CCCCC1CCCCC(=O)O1 (centres undefined)
[1]
  Potency: inactive
[2]
  Potency: inactive
[3]
  outcome: inactive
[4]
  outcome: inactive
[5]
  Potency: inactive
[6]
  Potency: inactive
[7]
  outcome: inactive
[8]
  Potency: inactive

## CCCCCCC(=O)OCC
[1]
  Potency: inactive
[2]
  Potency: inactive
[3]
  outcome: inactive
[4]
  outcome: inactive
[5]
  Potency: inactive
[6]
  Potency: inactive
[7]
  outcome: inactive
[8]
  Potency: inactive

## CC(C)(O)Cc1ccccc1
[1]
  Potency: inactive
[2]
  Potency: inactive
[3]
  outcome: inactive
[4]
  outcome: inactive
[5]
  Potency: inactive
[6]
  Potency: inactive
[7]
  outcome: inactive
[9]
  Potency: inactive
[8]
  Potency: inactive

## C1=C\CC/C=C\CC/C=C\CC/1
[1]
  Potency: inactive
[2]
  Potency: inactive
[3]
  outcome: inactive
[4]
  outcome: inactive
[5]
  Potency: inactive
[6]
  Potency: inactive
[7]
  outcome: inactive
[8]
  Potency: inactive

## CC(C)COC(=O)C(C)C
[1]
  Potency: inactive
[2]
  Potency: inactive
[3]
  outcome: inactive
[4]
  outcome: inactive
[5]
  Potency: inactive
[6]
  Potency: inactive
[7]
  outcome: inactive
[8]
  Potency: inactive

## NCC[C@H](O)C(=O)N[C@@H]1C[C@H](N)[C@@H](O[C@H]2O[C@H](CN)[C@@H](O)[C@H](O)[C@H]2O)[C@H](O)[C@H]1O[C@H]1O[C@H](CO)[C@@H](O)[C@H](N)[C@H]1O
[1]
  viability change, negative = cytotoxic: 0.879% [at 0.349 µM]
[2]
  activity change, negative = inhibition: -1.73% [at 0.435 µM]
[3]
  viability change, negative = cytotoxic: 2.17% [at 0.349 µM]
[4]
  activity change, negative = cytotoxicity: 3.03% [at 0.349 µM]
[5]
  activity, negative = inhibition: -4.74% [at 0.349 µM]
[6]
  activation: 1.57% [at 0.349 µM]
[7]
  viability change, negative = cytotoxic: 1.22% [at 0.349 µM]

## Cc1nc(-c2ccc(OCC(C)C)c(C#N)c2)sc1C(=O)O
[1]
  Potency: inactive
[2]
  Potency: 0.309 µM (active)
[3]
  outcome: inactive
[4]
  outcome: inactive
[5]
  Potency: inactive
[6]
  Potency: 0.075 µM (active)
[7]
  outcome: inactive
[8]
  Potency: 0.668 µM (active)

## Cc1onc(-c2ccccc2)c1-c1ccc(S(N)(=O)=O)cc1
[1]
  Potency: inactive
[2]
  Potency: inactive
[3]
  outcome: inactive
[4]
  outcome: inactive
[5]
  Potency: inactive
[6]
  Potency: inactive
[7]
  outcome: inactive
[8]
  Potency: inactive

## CCCCCC[C@@H](CCC)C(=O)O
[1]
  Potency: inactive
[2]
  Potency: inactive
[3]
  outcome: inactive
[4]
  outcome: inactive
[5]
  Potency: inactive
[6]
  Potency: inactive
[7]
  outcome: inactive
[8]
  Potency: inactive

## CCC(=O)Nc1cccc(N)c1
[1]
  Potency: inactive
[2]
  Potency: inactive
[3]
  outcome: inactive
[4]
  outcome: inactive
[5]
  Potency: inactive
[6]
  Potency: inactive
[7]
  outcome: inactive
[9]
  Potency: inactive
[8]
  Potency: inactive

## CO[Si](CCCNCCC[Si](OC)(OC)OC)(OC)OC
[1]
  Potency: inactive
[2]
  Potency: inactive
[3]
  outcome: inactive
[4]
  outcome: inactive
[5]
  Potency: inactive
[6]
  Potency: inactive
[7]
  outcome: inactive

## CCO[Si](C)(OCC)OCC
[1]
  Potency: inactive
[2]
  Potency: inactive
[3]
  outcome: inactive
[4]
  outcome: inactive
[5]
  Potency: inactive
[6]
  Potency: inactive
[7]
  outcome: inactive
[9]
  Potency: inactive
[8]
  Potency: inactive

## CCCCOCC(C)OCC(C)O (centres undefined)
[1]
  Potency: inactive
[2]
  Potency: inactive
[3]
  outcome: inactive
[4]
  outcome: inactive
[5]
  Potency: inactive
[6]
  Potency: inactive
[7]
  outcome: inactive
